The values that follow come from PubChem BioAssay (EPA / NIEHS).

The structures appear in SMILES notation. Active and inactive are the calls of the source. Rule for the calls: active = hit-call score of the fitted dose curve at least 0.9, where 1 is the maximum; inactive = score below 0.9.

Chain of X-box-binding protein 1 (Homo sapiens) (P17861 whole entry, looked up): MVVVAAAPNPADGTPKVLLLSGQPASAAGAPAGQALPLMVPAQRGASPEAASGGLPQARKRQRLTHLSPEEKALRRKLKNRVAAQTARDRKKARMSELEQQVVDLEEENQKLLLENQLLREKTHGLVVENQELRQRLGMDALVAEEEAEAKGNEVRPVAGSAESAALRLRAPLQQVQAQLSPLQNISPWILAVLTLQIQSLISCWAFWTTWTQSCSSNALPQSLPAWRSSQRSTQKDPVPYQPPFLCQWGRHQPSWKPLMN

The target of this experiment is X-box-binding protein 1 (Homo sapiens) (UniProt P17861). Description: ATG_Xbp1_CIS: Attagene CIS-FACTORIAL HepG2 Assay for human X-box Binding Protein 1 (XBP1) (AID 2282972). The following applies: HepG2 XBP1 cis-element reporter, Attagene multiplex; actives raise or lower the signal. As for the experimental part:
ATG_CIS is a cell-based, multiplexed-readout assay that uses HepG2, a human liver cell line, with measurements taken at 24 hours after chemical dosing in a 24-well plate.ATG_Xbp1_CIS is one of 52 assay component(s) measured or calculated from the ATG_CIS assay. It is designed to make measurements of mRNA induction, a form of inducible reporter, as detected with fluorescence intensity signals by Reverse transcription polymerase chain reaction (RT-PCR) and Capillary electrophoresis technology.Data from the assay component ATG_Xbp1_CIS was analyzed into 1 assay endpoint. This assay endpoint, ATG_Xbp1_CIS, was analyzed with bidirectional fitting relative to DMSO as the negative control and baseline of activity. Using a type of inducible reporter, measures of mRNA for gain or loss-of-signal activity can be used to understand the reporter gene at the transcription factor-level as they relate to the gene XBP1. Furthermore, this assay endpoint can be referred to as a primary readout, because this assay has produced multiple assay endpoints where this one serves a reporter gene function. To generalize the intended target to other relatable targets, this assay endpoint is annotated to the dna binding intended target family, where the subfamily is basic leucine zipper.
Human liver HepG2 cells are transiently transfected with multiple reporter transcription units (MRTUs) in 6-well plates using FuGene 6 reagent (Roche; 3 ml FuGene/1 mg DNA). The MRTU constructs are regulated by a cis-regulating element (promoter). […] A major difference between the CIS and TRANS system is that in CIS activities of endogenous TFs are measured, whereas the TRANS assay evaluates changes in activities of exogenous, chimeric NR-Gal4 proteins. […] At the end of 24 hour incubation, total RNA was isolated using TriZol reagent (Invitrogen). The isolated RNA is then reverse-transcribed using oligo(dT) primer and Mo-MLV reverse transcriptase (Invitrogen) with DNAse I (Ambion) treatment for 30 min. The one-tenth of the produced cDNA was amplified by PCR using Taq DNA polymerase (Invitrogen) and two reporter sequence-specific primers. The PCR products were fluorescently labeled by primer extension with 6-arboxyfluorescein (6-FAM) 5'-labeled reporter sequence-specific primer (2 min at 95 C, 20 s at 68 C and 10 min at 72 C) and these products were digested with 5U of HpaI (New England Biolabs) for 2h at 37 C. The fragments were purified using Qiaquick PCR columns (Qiagen), analyzed on an ABI 3130xL genetic analyzer (Applied Biosystems) with peak positions identified by using a set of X-rhodamine (ROX)-labeled MapMarker1000 molecular weight standards (BioVentures). The raw capillary electrophoresis data was processed using Attagraph software (Attagene).
Regarding `C=C(C#N)C(=O)OCC`, the outcome was inactive.

Take `NCCNc1cccc2ccccc12`: the AC50 was 161 µM (active).

In the case of `CCC1(c2ccccc2)C(=O)NCNC1=O`, the result was inactive.

With `CCCCC(CC)C(=O)OC(C)C` (stereo not given), the result was inactive.

Consider `O=P(O)(O)O`, for which the call was inactive.

For the compound `Cc1cc(=O)oc2cc(N(C)C)ccc12`, the compound was classed as inactive.

In the case of `COC(C)(C)CCCC(C)CC=O` (stereo not given), the call was inactive.

Take `NC1CCCCC1N` (stereo not given): the outcome was inactive.

Turning to `CCC(=O)O[C@@H]1C[C@H]2CC[C@]1(C)C2(C)C`, the compound was classed as inactive.

As to `CCCCCCC(C)(C)S`, the call was inactive.

Take `COc1ccc(CCO)cc1`: the compound was called inactive.

In the case of `C[C@H](CCC(=O)NCC(=O)O)[C@H]1CC[C@H]2[C@@H]3[C@H](O)C[C@@H]4C[C@H](O)CC[C@]4(C)[C@H]3C[C@H](O)[C@]12C`, the outcome was inactive.

As to `CCCCC(CC)COC(C)=O` (stereo not given), the call was inactive.

As to `CCOC(=O)[C@@H](C)Oc1ccc(Oc2nc3ccc(Cl)cc3o2)cc1`, the outcome was inactive.

In the case of `COC(=O)c1cccnc1`, the result was inactive.

In the case of `c1ccc(Oc2ccccc2)cc1`, the compound was called inactive.

On to `CCOc1ccc(NC(=O)CC(C)O)cc1` (stereo not given), for which the result was inactive.

As for `CC(=O)O[C@@H]1CC2CCC1(C)C2(C)C` (stereo not given in full), the result was inactive.

As for `CCC(=O)OCCOc1ccccc1`, the compound was classed as inactive.

`CCCCSCCCC`: the call was inactive.

Take `CC(=O)Nc1ccc(C(=O)CCl)cc1`: the half-maximal activity concentration (AC50) is 7.85 µM (active).

Turning to `C=CC(=O)OCCC#N`, the AC50 was 36.4 µM (active).

`IC(I)I`: the outcome was inactive.

Consider `CCCCC(CC)(CO)CO`, for which the compound was called inactive.

Take `C#CC(C)(O)CC(C)C` (stereo not given): the compound was called inactive.

On to `C=Cc1ccc(C(C)(C)C)cc1`, for which the compound was called inactive.

With `CCCCCCCCC=CCCCCCCCC1=NCCN1CCO`, the compound was classed as inactive.

`C=CCCCCCCCCCC`: the compound was called inactive.

For `C=C1C[C@]23C[C@@]1(O)CC[C@H]2[C@@]12C=C[C@H](O)[C@@](C)(C(=O)O1)[C@H]2[C@@H]3C(=O)O`, the result was inactive.

Take `CCC(C)c1cc([N+](=O)[O-])cc([N+](=O)[O-])c1OC(=O)OC(C)C` (stereo not given): the AC50 was 24.3 µM (active).

`CCCC(C)C(O)CC` (stereo not given): the compound was classed as inactive.

Turning to `CC(C)OCCO`, the result was inactive.

For the compound `CC(=O)O[C@@H]1C[C@@H]2CC[C@@]1(C)C2(C)C`, the call was inactive.

For the compound `COC(C)(C)CCO`, the call was inactive.

With `BrCc1cccc(Oc2ccccc2)c1`, the call was inactive.

As for `Cc1occc(=O)c1OC(=O)C(C)C`, the result was inactive.

With `CC1(C)O[C@@H]2C[C@H]3[C@@H]4CCC5=CC(=O)C=C[C@]5(C)[C@@]4(F)[C@@H](O)C[C@]3(C)[C@]2(C(=O)CO)O1`, the compound was classed as inactive.

As for `CS(=O)(=O)c1ccc(C2=C(c3ccccc3)C(=O)OC2)cc1`, the compound was classed as inactive.

In the case of `ClC(c1ccccc1)(c1ccccc1)c1ccccc1`, the compound was classed as inactive.

`O=C(O)CNc1ccccc1`: the result was inactive.

Usually AC50 stands for the midpoint of the concentration-response curve, whichever way the signal moves.
